From PubChem BioAssay
USP28 block: inhibitors of human USP28 deubiquitinase; Ubiquitin carboxyl-terminal hydrolase 28 (Homo sapiens), Q96RU2; purified USP28, Ub-rhodamine cleavage fluorescence, 30 min; inhibition, % at 25 µM; 47,000 compounds, 3% hits; AID 1645857, 2021
USP17 inh: inhibitors of human USP17 deubiquitinase; 47,000 compounds, 6.5% hits; inhibition, % at 50 µM; Ubiquitin carboxyl-terminal hydrolase 17-like protein 5 (Homo sapiens), A8MUK1; purified USP17, Ub-rhodamine cleavage fluorescence, 3 h
USP30 inh: inhibitors of human USP30 deubiquitinase | Ubiquitin carboxyl-terminal hydrolase 30 (Homo sapiens), Q70CQ3 | purified USP30, Ub-rhodamine cleavage fluorescence | inhibition, % at 25 µM | 47,000 compounds, 5.3% hits | AID 1645860, 2021
USP8 block: inhibitors of human USP8 deubiquitinase. purified USP8, Ub-rhodamine cleavage fluorescence, 30 min. 47,000 compounds, 4.2% hits. inhibition, % at 20 µM. AID 1645853, 2021. Ubiquitin carboxyl-terminal hydrolase 8 (Homo sapiens), P40818
Each line names hits and unclear results; the compound was inactive in the other large screens. Shown are actives, neighbours in structure and some others; about 13% of the full set was active somewhere. Rule as the data show it: active = inhibition above about 30%; inactive = the rest.

COc1ccc(NC(=O)Nc2ccc(C)n(CC(=O)N3CCCCC3)c2=O)cc1	none
COc1cc2c(cc1OC)CN(C(=O)C1CCC1)CC2	none
Cc1cccc(C(=O)Nc2ccc3c(c2)nc(CSc2nccc(C)n2)n3C)c1	USP28 block 93
O=C(CCCn1c(=O)c2ccccc2n(CC(=O)Nc2ccc(Br)cc2F)c1=O)NCc1ccccc1Cl	USP17 inh 41
COc1ccc(CC(=O)N2CCc3cc(OC)c(OC)cc3C2COc2ccc([N+](=O)[O-])cc2)cc1 (configuration not stated)	USP30 inh 44
COc1ccc(-n2nc(C)c3c2NC(=O)CC3C(=O)c2ccc(Cl)s2)cc1 (configuration not stated)	none
COc1cccc(-n2cnc3cc(C(=O)NCc4ccncc4)ccc3c2=O)c1	USP30 inh 31.0, USP8 block 57.6
Cn1c(SCC(=O)NCc2ccccc2)nnc1-c1cc2ccccc2o1	USP8 block 30
CSc1ccccc1C(=O)Nc1c(C(N)=O)oc2ccccc12	USP28 block 30
CSc1nc(C)c2c(n1)N(c1ccc(C(C)C)cc1)CC2	USP17 inh 41
COc1ccc(-c2nc(C)c(C(=O)NCCc3ccc(S(N)(=O)=O)cc3)s2)cc1	USP8 block 37
C=C1O[C@](CO)(n2cnc3c(N)ncnc32)[C@@H](O)[C@H]1O	none
Cn1cc(-c2nc(C(=O)Nc3ccc(C#N)cc3)cs2)c2cccnc21	USP8 block 85
O=C1CCSc2ccc(S(=O)(=O)CCC(=O)N3CCc4ccccc4C3)cc2N1	USP17 inh 39
O=C(O)CCNC(=O)/C(=C\c1ccc(Cl)cc1)NC(=O)c1ccco1	none
CCOc1ccc(NC(=O)c2cccc(-n3cnnc3)n2)cc1	none
CCN1CCN(C(=O)CSc2ncccc2-c2noc(C)n2)CC1	none
O=P(O)(O)OC[C@H]1O[C@H](O)[C@@H](O)[C@@H](O)[C@@H]1O	none
CCOC(=O)C1CCN(C(=O)C2CCN(c3c(C#N)cnc4ccc(F)cc34)CC2)CC1	none
Nc1ncc(-c2cccc(F)c2)c(C2CCCN2C(=O)c2ccn[nH]2)n1 (configuration not stated)	none
C[C@H]1C(=O)N(C)[C@@H]2CCN(C(=O)C3CCCCC3)[C@@H]2C(=O)N1C	USP30 inh 33
COc1ccc(CC(=O)Nc2ncc(C)s2)c(OC)c1OC	none
O=C(CSc1n[nH]c2nc3ccccc3n12)Nc1ccc2c(c1)OCO2	USP28 block 37, USP8 block 30
Cc1nc(SCC(=O)Nc2ccc3c(c2)OCO3)c2oc3ccccc3c2n1	none
O=C(Nc1cc(F)c2nc(N3CCOCC3)ccc2c1)C1CC1	USP17 inh 76, USP8 block 59
Cc1cnc(NC(=O)c2ccccc2-c2ccccc2)s1	none
CN(C)c1cccc(C(=O)Nc2cc(-c3cccnc3)no2)c1	USP17 inh 51
COc1cccc(Cc2nc(-c3cn(-c4cccc(F)c4)nn3)no2)c1	USP28 block 31.9, USP30 inh 35.9
O=[N+]([O-])c1ccc(N2CCc3ccccc32)cc1	none
COc1ccccc1NC(=O)c1nn(-c2cccc(F)c2)c(OC)cc1=O	USP17 inh 46.1, USP30 inh 75.8
COc1ccc(NC(=O)c2ccc(-c3ccc(N4CCCC4)nn3)cc2)c(OC)c1	USP17 inh 40.7
CCn1cnc2c1c(=O)n(CC(=O)NCc1ccc3c(c1)OCO3)c(=O)n2Cc1ccccc1	USP17 inh 37
CCCC(=O)Nc1ccc(SCc2nnc(-c3ccccc3)o2)cc1	USP28 block 66
COc1ccc(Cn2nnc(C(=O)NC3CCCCC3)c2-n2cccc2)cc1	USP28 block 42, USP17 inh 48, USP8 block 49
Cc1noc2ncnc(NC3CCCC3)c12	none
COC(=O)C1Cc2c([nH]c3ccccc23)C2(CCN(Cc3ccccc3)CC2)N1 (configuration not stated)	none
COCCN1C(=O)c2ccccc2C(C(=O)Nc2cccc(OC)c2)C12CCCC2 (configuration not stated)	none
Nc1c(-c2ccsc2)cnn1-c1ccccc1	USP8 block 57
